ADAM17 inh – inhibitors of human ADAM17 | P78536 | recombinant ADAM17, EDANS/DABCYL FRET peptide cleavage | inhibition, % at 6.95 µM | 370,000 compounds, 0.83% hits | AID 720648;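 active means inhibition above the mean of compounds lying between control limits plus 3 SD, set per campaign, cut at about 8.5% in these data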;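 further: 0% = DMSO-only wells as the low control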
CendR NRP1 mod – alters CendR peptide binding to human NRP-1; FAM-RPARPAR peptide binding to NRP-1, fluorescence polarization; inhibition, % at 25 µM; AID 602438; 360,000 compounds, 0.85% hits; O14786;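 active means inhibition or corrected inhibition above about 18%, plus a signal ratio from 0.5 to 1.5, limit read from the data, passing the limit was not always enough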
ADAM10 inh – inhibitors of human ADAM10; inhibition, % at 7 µM; 370,000 compounds, 0.62% hits; O14672; recombinant ADAM10, EDANS/DABCYL FRET peptide cleavage, 3 h;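 active means inhibition above a per-campaign cutoff equal to the mean of compounds falling between control-based bounds plus 3 SD, cut at about 20% in these data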;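 further: 0% = DMSO wells while the 100% control is not disclosed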
HGIII-sPLA2 inh – Inhibits HGIII-sPLA2 liposome hydrolysis, primary screen; 370,000 compounds, 0.56% hits; Q9NZ20; QFRET BODIPY PC-A2 liposome hydrolysis, fluorescence; inhibition, % at 12.2 µM;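 active means inhibition above mean plus 3 SD of compounds lying within the high and low control bounds, cut at about 19% in these data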;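 further: 0% = median of test compound wells and 100% = no enzyme DMSO wells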
proKLK7 act – activators of human kallikrein-7 zymogen | P49862 | purified proKLK7, EDANS-DABCYL substrate fluorescence; 100% is mature enzyme control, 0% vehicle | activation, % at 7 µM | 370,000 compounds, 0.9% hits | AID 652039;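 active means activation above the mean of all tested compounds plus 3 SD, computed per campaign excluding outliers beyond control limits, cut at about 13% in these data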
Target sequence (P49862 whole entry, looked up): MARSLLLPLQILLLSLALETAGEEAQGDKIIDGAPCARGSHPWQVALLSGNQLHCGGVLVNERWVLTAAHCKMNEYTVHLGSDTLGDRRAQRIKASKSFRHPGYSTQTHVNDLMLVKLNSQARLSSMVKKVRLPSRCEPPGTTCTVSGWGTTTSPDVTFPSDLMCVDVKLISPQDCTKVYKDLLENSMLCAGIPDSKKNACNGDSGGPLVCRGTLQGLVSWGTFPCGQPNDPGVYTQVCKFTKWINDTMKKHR
ADAM10 confirm – human ADAM10 inhibition, confirmation; 2,100 compounds, 1% hits; inhibition, % at 6.95 µM; shares compounds with ADAM10 inh; ADAM10 QFRET peptide cleavage, EDANS fluorescence; AID 743208;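 active means inhibition above about 20% chosen separately for each screening run, limit read from the data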;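 further: 0% = DMSO wells and 100% = marimastat wells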
ADAM17 counter – counter-screen for ADAM10 exosite inhibitors: inhibitors of human ADAM17; inhibition, % at 6.95 µM; 2,100 compounds, 0.5% hits; shares compounds with ADAM10 inh; ADAM17 QFRET peptide cleavage, EDANS fluorescence;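 active means mean triplicate inhibition above the solvent-only control wells' mean plus 3 SD, cut at about 12% in these data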;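 further: 0% = DMSO wells and 100% = marimastat wells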
* marks the source's active call; other numbers are inactive results; · = no result shown. Most compounds without a hit are left out; they make up all but 3.4% or so of the library.

SMILES | ADAM17 inh | CendR NRP1 mod | ADAM10 inh | HGIII-sPLA2 inh | proKLK7 act | ADAM10 confirm | ADAM17 counter
Cc1cccc([C@@H]2[C@@H]3C(=O)N(Cc4ccccc4)C(=O)[C@@H]3[C@]3(Cc4ccccc4)C(=O)N(c4ccccc4)C(=O)N23)c1 | 4 | 11 | 22* | -9 | 0 | 2 | 2
CC(C)=CCN1C(=O)[C@]2(OCCC=C[C@H]2C)c2c(Br)cccc21 | 5 | · | 3 | 5 | 0 | · | ·
COC(=O)c1ccc(COc2ccc3ccc(=O)oc3c2)o1 | -37 | -4 | -129 | 1 | -1 | · | ·
COc1ccc(-c2[nH]c3ccccc3c2SCCNC(=O)c2ccccc2)cc1 | 7 | -5 | -3 | -19 | 0 | · | ·
COc1ccc(C(=O)OCCCN(C)C2CN(Cc3cn(Cc4ccc([N+](=O)[O-])cc4)nn3)S(=O)(=O)C2)cc1OC (stereo not given) | -11 | · | -9 | 8 | 0 | · | ·
O=C(NCCO)C1(C(=O)C2CC2)CC(c2ccccn2)=NO1 (stereo not given) | -3 | · | -8 | 6 | 0 | · | ·
N#Cc1c(-c2ccccc2)cc(C2CC2)nc1SCC(=O)c1cccs1 | -3 | 3 | 0 | -7 | -1 | · | ·
COc1cc(NC(=O)C(OC(=O)CNC(=O)c2ccccc2)c2ccccc2)cc(C(F)(F)F)c1 (stereo not given) | 15* | · | 29* | -2 | · | 1 | 2
Cc1occc1C(=O)NNC(=O)C(c1ccccc1)c1ccccc1 | 5 | 7 | 28* | 3 | 1 | -1 | 0
CCN(CC)C(=O)CC[C@@H]1CC[C@]2(CCCN(Cc3ccccc3)C2)O1 | -6 | · | -24 | 15 | 1 | · | ·
CCOC(=O)c1c(C)[nH]c(N=Nc2ccccc2)c1C | 7 | 3 | 18 | -6 | 0 | · | ·
COc1ccc(S[C@]2(C(=O)N(C)C)CC(=O)N(c3ccsc3)[C@@H]2c2ccc(OC)cc2)cc1 | 3 | · | 6 | -5 | 1 | · | ·
CC[C@@]12C(=O)N(c3cccc(Br)c3)C(=O)N1[C@H](c1cccc(C)c1)[C@@H]1C(=O)N(Cc3ccccc3)C(=O)[C@@H]12 | 8 | 15 | 21* | -29 | 1 | 5 | 2
Cc1ccc(S(=O)(=O)Nc2ccc(Cl)cc2)cc1NC(=O)c1cc2c(s1)CCCC2 | 10* | -3 | 24* | -56 | -1 | 17 | 4
O=S1(=O)c2c(cccc2N2CC[C@H](O)C2)OCCCN1C1CC1 | -9 | · | -10 | 5 | 0 | · | ·
Cc1c(C(=O)N(C)Cc2ccc(OC(F)F)cc2)oc2ccccc12 | 2 | 0 | 20* | 0 | 0 | 2 | 0
O=C(COC(=O)Cc1c(Cl)cccc1Cl)Nc1ccccc1-c1ccccc1 | 8 | 9 | 23* | -16 | 1 | 3 | 2
O=C(CSc1cn[nH]n1)Nc1nc2ccccc2s1 | 2 | -7 | 20* | -28 | 0 | 1 | 0
COc1ccc(NC(=O)Nc2ccccc2C(=O)N2CCCC2)cc1OC | -2 | · | -12 | 16 | 0 | · | ·
CC(=O)COC(=O)c1cc(-c2ccc(C)cc2)nc2ccccc12 | -20 | -5 | -67 | -3 | -28 | · | ·
CC1CCN(C2=NC(=O)N(c3ccc(Br)cc3)C(=O)C2)CC1 | -5 | · | -11 | 0 | 0 | · | ·
C#CCNC(=O)C[C@@H]1C(=O)N(Cc2ccc(OC)cc2)C2=CCN(C(=O)OC(C)(C)C)C[C@]21C(=O)OCC | -1 | · | -2 | 0 | 0 | · | ·
O=[N+]([O-])c1cccc(C2NCC(c3ccccc3Cl)c3c2[nH]c2ccccc32)c1 (stereo not given) | 5 | 6 | 21* | -3 | 0 | 5 | 3
CC1CCC2(CC1)CCC2NCc1ccc(Cl)cc1 (stereo not given) | -4 | · | -6 | 1 | · | · | ·

Screening results: PubChem BioAssay, several laboratories
